CYP2C19 inh: blockers of cytochrome P450 2C19 activity – biochemical, luminescence, ADME assay, primary screen; hit rate 21% among 96,000; CYP2C19 Supersomes, luciferin-H EGE luminescence, 30 min; AID 778, 2007; inhibition, % at 5 µM;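 active = CYP2C19 inhibition above a set limit at 5 µM in the primary screen, cut at about 50% in these data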;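 also: plate controls were negative control wells for no effect and 2.5 mM tranylcypromine positive control for full effect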
Target sequence (P33261 whole entry, looked up): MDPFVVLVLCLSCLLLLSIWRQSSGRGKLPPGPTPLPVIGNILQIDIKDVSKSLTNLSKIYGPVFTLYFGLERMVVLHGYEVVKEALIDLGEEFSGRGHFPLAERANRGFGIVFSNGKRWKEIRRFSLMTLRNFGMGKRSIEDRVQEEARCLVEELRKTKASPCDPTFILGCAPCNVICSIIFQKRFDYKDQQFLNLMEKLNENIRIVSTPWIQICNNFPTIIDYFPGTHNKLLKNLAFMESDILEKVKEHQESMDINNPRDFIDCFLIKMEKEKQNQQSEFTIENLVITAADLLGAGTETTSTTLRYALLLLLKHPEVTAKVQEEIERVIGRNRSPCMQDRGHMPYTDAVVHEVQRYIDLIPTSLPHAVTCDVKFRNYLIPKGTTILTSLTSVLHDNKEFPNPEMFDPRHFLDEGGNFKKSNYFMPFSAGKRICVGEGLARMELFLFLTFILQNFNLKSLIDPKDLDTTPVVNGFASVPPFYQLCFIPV
CYP2C19 activ: human CYP2C19 activators, primary screen, biochemical, luminescence; AID 1025, 2008; activation factor at 5 µM; 96,000 tested, under 10 active; recombinant CYP2C19, luciferin-H EGE luminescence; active compounds read high; 0 = fully inhibited enzyme, 1 = untreated enzyme; Cytochrome P450 2C19 (Homo sapiens), P33261;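 active = activation factor of at least 2 at 5 µM in the primary screen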;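 also: 0 = wells with 2.5 mM tranylcypromine and 1 = vehicle-only wells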
PLAP activator: PLAP enzyme activators, biochemical, luminescence, HTS; Alkaline phosphatase, placental type (Homo sapiens), P05187; purified PLAP enzyme, luminescent substrate read-out; active compounds read high; activation fold at 20 µM; hit rate 1.2% among 96,000; AID 696, 2007; in the data active = activation fold above about 2
CYP2C9 activ: human CYP2C9 activators, primary screen, biochemical, luminescence; Cytochrome P450 2C9 (Homo sapiens), P11712; recombinant CYP2C9, luciferin-H conversion; active compounds read high; factor 1 = untreated enzyme, 0 = blocked; activation factor at 5 µM; hit rate 1.4% among 96,000;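 active = activation factor of 2 or more for CYP2C9 at a 5 µM dose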;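 also: 0 = sulfaphenazole-blocked wells and 1 = vehicle-only wells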
CYP2C9 inhib: blockers of cytochrome P450 2C9 activity – biochemical, luminescence, ADME assay, primary screen; inhibition, % at 5 µM; AID 777, 2007; CYP2C9 Supersomes, luciferin-H conversion; hit rate 20% among 96,000; P11712;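 active = blocking of liver enzyme CYP2C9 beyond about 50% at 5 µM, limit read from the data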
* = called active by the depositor. These entries were drawn from the full list.

SMILES | CYP2C19 inh | CYP2C19 activ | PLAP activator | CYP2C9 activ | CYP2C9 inhib
Cn1c(=O)c2c(SCc3c(F)cccc3Cl)nc(CC(C)(C)C)nc2n(C)c1=O | 3 | 1 | 1.2 | 0.7 | 32
O=C(c1noc2c1CCCC2)N1CCN(Cc2ccccc2)CC1 | 97* | 0 | 1.2 | 1 | 4
CCC(=O)Nc1cc(C(=O)OCC(=O)c2ccc(Cl)cc2Cl)ccc1C | 22 | 0.8 | 1.1 | 1.7 | -68
CCCOc1ccc(N2C(=O)CC(N(C(=O)c3ccco3)c3ccc(OCCC)cc3)C2=O)cc1 (stereo not given) | 1 | 1 | 1 | 0.8 | 17
CCC(C)NC(=O)CN(c1ccc(OC)cc1)S(=O)(=O)c1ccc(NC(C)=O)cc1 (stereo not given) | 38 | 0.6 | 1.2 | 0.4 | 57*
COc1ccc(C(C)NC(=O)c2ccoc2C)cc1OC (stereo not given) | 20 | 0.8 | 0.9 | 0.9 | 8
Cc1ccc2c(CSc3nnc(C4CC4)n3N)cc(=O)oc2c1C | 44 | 0.6 | 1 | 1 | 0
COCc1[nH]nc2c1C(c1ccc(OC)cc1)C(C#N)=C(N)O2 (stereo not given) | 31 | 0.7 | 0.9 | 0.6 | 37
Cc1ccc(C(=O)CCNc2ccc(Cl)cc2)o1 | 92* | 0.1 | 0.9 | 0.6 | 37
COc1ccc(NC(=O)CN2CCN(S(=O)(=O)c3ccc(C(C)C)cc3)CC2)cc1OC | 44 | 0.6 | 0.9 | 0.6 | 41
COc1ccc(S(=O)(=O)N(CCCN2CCOCC2)Cc2ccc(OC)c(OC)c2)cc1 | 89* | 0.1 | 1.8 | 0.8 | 17
CCOc1cc(/C=C2/SC(=O)N(CC(=O)N3CCc4ccccc4C3)C2=O)ccc1OCC(=O)O | 1 | 1 | 1.2 | 1 | 3
CCCCC(=O)Nc1ccc(C(=O)Nc2ccc3c(c2)OCO3)cc1 | 28 | 0.7 | 1 | 0.6 | 41
CN(C)c1nc(Oc2ccc(N)cc2)nc(N(C)C)n1 | 32 | 0.7 | 1.1 | 0.9 | 14
COCC(C)n1c(C)cc(C(=O)COC(=O)c2ccc3ncsc3c2)c1C (stereo not given) | 78* | 0.2 | 1.6 | 1.8 | -79
COc1ccc(C=Nc2cccc3c(=O)[nH][nH]c(=O)c23)c2ccccc12 | 42 | 0.6 | 1.2 | 0.2 | 79*
O=c1oc2cc(OCc3nn[nH]n3)ccc2c2c1CCCC2 | 95* | 0.1 | 1.3 | 0 | 96*
Cc1ccc(CSc2nnc(-c3ccncc3)n2C)cc1 | 73* | 0.3 | 0.8 | 0.8 | 18
COC(=O)c1ccc(NC(=O)CNC(=O)C2CCCCC2)cc1 | -2 | 1 | 0.9 | 0.6 | 37
COc1ccccc1Nc1ncnc2ccccc12 | 17 | 0.8 | 0.8 | 0.9 | 15
CCOC(=O)COc1ccc(S(=O)(=O)N2CCN(C(=O)OCC)CC2)cc1 | 34 | 0.7 | 1.5 | 0.7 | 32
CSc1ccc(CNc2ccc(Cl)cc2)cc1 | 96* | 0 | 0.8 | 1 | 3
CCCOC(=O)C1C2C=C[C@]3(CN(CCc4ccccc4)C(=O)[C@H]13)O2 (stereo not given in full) | 9 | 0.9 | 1.7 | 1.1 | -9
Cc1ccc(SCC2CNc3nc4ccccc4c(=O)n32)c(C)c1 (stereo not given) | 14 | 0.9 | 1.5 | 1 | 4
Cc1cc(C)n(-c2ccc(C(=O)C(C#N)c3nc4ccccc4n3C)cc2)n1 (stereo not given) | 30 | 0.7 | 1.2 | 1 | -3
SMILES | CYP2C19 inh | CYP2C19 activ | PLAP activator | CYP2C9 activ | CYP2C9 inhib
Cc1cc(OC(C)C)c2c(-c3ccccc3)cc(=O)oc2c1 | 43 | 0.6 | 0.9 | 0.2 | 80*
CC1=C(C)CC(C(=O)c2ccccc2)C(C(=O)O)C1 (stereo not given) | -12 | 1.1 | 1.2 | 1.1 | -10
CCOc1ccccc1C(=O)Nc1cc(C(=O)NCCc2ccccc2)ccc1Cl | -7 | 1.1 | 1.1 | 1.1 | -7
O=C(CN(c1ccc(F)cc1)S(=O)(=O)c1ccc2c(c1)OCCO2)NCc1cccnc1 | 94* | 0.1 | 1.7 | 0.2 | 84*
O=S(=O)(c1ccccc1Cl)N1CCCC(c2nc(-c3cccnc3)no2)C1 (stereo not given) | 95* | 0.1 | 1.4 | 0.2 | 79*
COc1ccc(F)cc1CN1CCN(c2cc(C)nc3c4c(C)cc(C)nc4nn23)CC1 | 7 | 0.9 | 1.9 | 1 | 4
CCOC(=O)N1CCN(S(=O)(=O)c2ccc(F)c(C(=O)Nc3cc(C)cc(C)c3)c2)CC1 | 2 | 1 | 0.9 | 1 | 3
